From PubChem BioAssay
ELG1 repair inh: qHTS screen for small molecules that inhibit ELG1-dependent DNA repair in human embryonic kidney (HEK293T) cells expressing luciferase-tagged ELG1; 330,000 compounds, 2.3% hits; Potency, µM (highest dose often 46.1 µM), without a hit: top-dose activity change, negative = inhibition, actives largely listed as inhibitors; HEK293T ELG1-luciferase reporter, luminescence, 16 h; DNA damage induced by 5-fluorouridine; note: % is set by controls: 0 for no effect and ±100 for the full control effect; nearly all actives have a fitted effect of over 55% in size
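Step one: seed 2,000 cells per well. Step two: pin-transfer compound or DMSO alongside 5-fluorouridine. Step three: incubate 16 hr, 37 °C, 5% CO2. Step four: add ONE-Glo, wait 30 min, read luminescence.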
ELG1 genotoxic: qHTS screen for small molecules that induce genotoxicity in human embryonic kidney (HEK293T) cells expressing luciferase-tagged ELG1. HEK293T ELG1-luciferase reporter, luminescence, 16 h. Potency, µM (top dose mostly 46 µM), for inactives: at the highest dose activity change, positive = activation, most hits filed as activators. 330,000 compounds, 1.3% hits; note: % of control where 0% means no effect; nearly all actives have a fitted effect of over 60% in size
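Genotoxicity was scored as increased ELG1-luciferase reporter signal, measured by ONE-Glo luminescence (30 min, room temperature). Compound or vehicle exposure of the HEK293T reporter cells lasted 16 hr at 37°C.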
Rab9 promoter act: qHTS Assay for Rab9 Promoter Activators; 320,000 compounds, 2.8% hits; Huh7 Rab9 promoter-luciferase reporter, luminescence, 24 h; Potency, µM (titrated, usually from 9.22 µM), inactives show at the top dose activation, negative = inhibition, usual class: activators; note: % of control where 0% means no effect; nearly all actives have a fitted effect of over 60% in size
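Rab9 promoter-driven luciferase in stably transfected Huh7 cells; 1500 cells/well rested 2 h, exposed to compound in DMSO for 24 h at 37 °C, 5% CO2. Luminescence read 10 min after adding luciferase reagent at ambient temperature.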
SMN2 splice up: qHTS Assay for Enhancers of SMN2 Splice Variant Expression; HEK293 SMN2-luciferase splicing reporter, luminescence, 30-36 h; Potency, µM (highest dose often 46.1 µM), inactives show at the top dose activity change, positive = activation, most hits filed as activators; 210,000 compounds, 2.8% hits; AID 1458, 2008; note: % of control where 0% means no effect; nearly all actives have a fitted effect of over 55% in size
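HEK293 cells carry an SMN2 minigene-luciferase reporter in which exon 7 inclusion puts luciferase in frame. Cells were seeded at 2000 cells/well, attached for 10-12 hours, then exposed to compounds for 30-36 hours at 37C before ONE-Glo luminescence.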
NPC1 promoter act: qHTS Assay for NPC1 Promoter Activators; Huh7 NPC1 promoter luciferase reporter, 24 h; Potency, µM (highest dose often 9.22 µM), inactives show at the top dose activation, hits mostly activators; 320,000 compounds, 2.4% hits; AID 485313, 2010; note: % of control where 0% means no effect; nearly all actives have a fitted effect of over 60% in size
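Compounds in DMSO were transferred onto Huh7 NPC1-luciferase reporter cells pre-incubated 2 h; after 24 h at 37 °C, Amplite reagent was dispensed and luminescence recorded 10 min later.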
FLuc modulator: qHTS profiling assay for firefly luciferase inhibitor/activator using purifed enzyme and Km concentrations of substrates (counterscreen for miR-21 project) | AID 588342, 2011 | purified FLuc, Km substrates, luminescence inhibition | Luciferin 4-monooxygenase (Photinus pyralis), P08659 | 360,000 compounds, 6.9% hits | Potency, µM (series often up to 57.5 µM), without a hit: at the top dose activity change, negative = inhibition, hits mostly inhibitors;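 note: plate controls were vehicle for no effect and reference inhibitor for full effect; nearly all actives have a fitted effect of over 55% in size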
Target sequence (P08659 whole entry, looked up): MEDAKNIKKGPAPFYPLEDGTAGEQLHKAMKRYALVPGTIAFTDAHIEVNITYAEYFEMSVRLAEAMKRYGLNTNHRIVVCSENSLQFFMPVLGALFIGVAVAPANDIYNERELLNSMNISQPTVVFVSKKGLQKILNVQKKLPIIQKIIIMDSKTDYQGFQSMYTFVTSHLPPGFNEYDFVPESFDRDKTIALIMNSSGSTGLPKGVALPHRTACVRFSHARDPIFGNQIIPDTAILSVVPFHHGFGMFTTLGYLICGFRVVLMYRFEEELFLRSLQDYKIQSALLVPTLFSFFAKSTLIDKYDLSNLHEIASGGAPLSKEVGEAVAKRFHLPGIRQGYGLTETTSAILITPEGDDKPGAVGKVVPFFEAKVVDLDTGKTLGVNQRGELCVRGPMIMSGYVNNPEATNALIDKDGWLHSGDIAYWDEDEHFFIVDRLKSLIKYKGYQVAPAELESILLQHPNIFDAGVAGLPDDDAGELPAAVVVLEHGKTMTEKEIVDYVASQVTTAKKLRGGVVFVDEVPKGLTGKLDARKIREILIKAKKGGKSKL
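Purified P. pyralis luciferase, 10 nM final, with Km-level 10 uM D-luciferin and 10 uM ATP in 50 mM Tris acetate pH 7.5, 10 mM Mg acetate, 0.01% Tween-20, 0.05% BSA; 6-point qHTS titration about 60 µM downward; luminescence read.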
* = called active by the depositor; ? = inconclusive; nt = no result shown; [ ] = remark or other dose. Sampled rows, rich in hits. Any-hit rate of the full collection: about 9.4%. Calls come from the whole dose curve; as a rule, active = well fitted curve in the direction sought with a large enough effect; inconclusive = small, poorly fitted or top-dose-only effect, or another doubt; inactive = no such curve, though single readings can be large; an effect the other way counts as inactive or inconclusive. Potency is the fitted concentration of half-maximal effect.

SMILES | ELG1 repair inh | ELG1 genotoxic | Rab9 promoter act | SMN2 splice up | NPC1 promoter act | FLuc modulator
Cc1ccc(C)c(NC(=O)CCC(=O)N2CCOc3ccccc32)c1 | 6% | 1% | 1% | nt | 3% | -1%
Cc1ccc2[nH]c(C(=O)O)c(-c3ccccc3)c2c1 | 3% | 2% | 2% | 5% | 1% | 2%[2.3 µM]
N#C/C(=C\c1cc2ccccc2nc1N1CCOCC1)C(=O)Nc1ccc(N2CCOCC2)cc1 | 12µM* | -4% | -3% | -26% | -7% | -1%
CCCCOC(=O)CCc1nc2ccccc2[nH]c1=O | 29µM* | 3% | -3% | -5% | 1% | 6%
CC#CCN1c2ccccc2[C@]23C[C@@H](C(=O)OC)N(S(=O)(=O)c4ccc([N+](=O)[O-])cc4)C2=NC(C(=O)OC)=C(C(=O)OC)[C@H]13 | nt | nt | nt | -8%[9.22 µM] | nt | nt
CC(c1ccccn1)N(C)C(=O)c1ccc2nc(Cc3ccccc3F)oc2c1 (configuration not stated) | ? | 13µM* | 2.8µM* | nt | ? | 6.7µM*
CCn1cc(S(=O)(=O)CC(=O)N2CCc3ccccc32)c2ccccc21 | -19% | -7% | -4% | nt | 1% | -7%
COc1cc(S(=O)(=O)Nc2ccccc2C(=O)N2CCCCC2)ccc1NC(C)=O | 4% | 3% | 2% | nt | 0% | 4%
O=c1oc2ccccc2cc1-c1cn2cccnc2n1 | ? | ? | 0.56µM* | 4.5µM* | 1µM* | 4.3µM*
O=C(Nc1ccc2oc(-c3ccccc3)nc2c1)c1ccc2ccccc2c1 | nt | nt | nt | -9% | nt | 3%
COc1cccc(CNC(=O)CSc2cc(C)[nH]c(=O)n2)c1 | nt | nt | nt | nt | nt | 2%
O=C(CC1N=C2c3ccccc3N=C(SCC(=O)Nc3cccc(C(F)(F)F)c3)N2C1=O)NCc1cccs1 (configuration not stated) | nt | nt | nt | 4% | nt | 4%
COc1ccc(OC)c(C2CC(=O)Nc3c2c(=O)n(C)c2ncnn32)c1 (configuration not stated) | nt | nt | nt | 1% | nt | -5%
Cc1occc1C(=O)Nc1cc(C(F)(F)F)ccc1Cl | ? | 10% | 2% | 25µM* | 1% | -1%
COc1cccc(C(=O)/C=C/c2ccc(SC)cc2)c1 | 9% | 2% | -5% | -22% | 0% | 3.4µM*
COc1ccc(/C=C2\SC(=S)N(CCC(=O)Nc3cccc(C(=O)O)c3)C2=O)cc1 | 18% | 8% | 2% | nt | 18% | 5.4µM*
CCOc1ccc(-n2nc(CO)c(C(=O)NCCCc3ccccc3)n2)cc1 | nt | nt | nt | -1% | nt | 5.4µM*
COCCNC(=S)NNC(=O)c1cc(C2CC2)nc2ccccc12 | 3% | 1% | -8% | nt | -7% | 12µM*
Cc1nc2cc(NC(=O)c3ccc(S(=O)(=O)N(C)c4ccccc4)cc3)ccc2o1 | -19% | -42% | -9% | nt | 0% | 17µM*
Cc1ccc(Cc2c(C)c(C#N)c3[nH]c4ccccc4n3c2=O)cc1 | 18µM* | -10% | -9% | nt | 0% | -4%
C[C@@H](CSC(=N)N)C(N)=O | nt | nt | nt | -16%[9.22 µM] | nt | nt
Cc1nn(CC(=O)c2ccccc2Cl)c(C)c1[N+](=O)[O-] | ? | 15µM* | 4µM* | ? | ? | 11µM*
CCOc1ccc(OCC)c(NC(=O)CCc2nc3cccnc3n2Cc2cccs2)c1 | nt | nt | nt | -17% | nt | -10%
